# SW480 rereplic = DNA re-replication induction in SW480 cells; SW480 DNA re-replication, Hoechst DNA content imaging, 48 h; Potency, µM (series often up to 46.1 µM), usual class: activators; 1.8% of 340,000 active; AID 624297; also: nearly all actives have a fitted effect of over 55% in size
#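 250 cells/well; 23 nL cpd via pin tool; 48 hr, 37 C, 5% CO2; Hoechst 40 min; imager read of total nuclear intensity, ex 405/em 500-530 nm.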
# MCF10A rerep = induces DNA re-replication in MCF 10a normal breast cells | 2.9% of 350,000 active | Potency, µM (highest dose often 46.1 µM), hits mostly activators | MCF 10A DNA re-replication, Hoechst nuclear intensity, 48 h; also: nearly all actives have a fitted effect of over 50% in size
# ATXN2 expr inh = inhibitors of ATXN2 expression. HEK-293 ATXN2-luciferase reporter, luminescence, 24 h. Potency, µM (doses to about 57 µM), actives largely listed as inhibitors. 0.72% of 360,000 active. AID 1745845; also: nearly all actives have a fitted effect of over 55% in size
#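 qHTS (up to 57 uM final) was run with 24 h compound exposure of reporter cells at 37 °C. Each well was multiplexed: SteadyGlo luminescence measured ATXN2-luciferase expression after a fluorogenic Gly-Phe-AFC viability readout (25 uM final).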
# S2 tox = viability counter-screen for ATXN expression inhibitors; S2 cells (HEK-293 line with an ATXN2-luciferase reporter) viability, CellTiter-Fluor protease fluorescence, 24 h; Potency, µM (series often up to 56.7 µM), usual class: cytotoxic; 0.49% of 400,000 active; also: nearly all actives have a fitted effect of over 40% in size
# PINK1 modulator = PINK1 expression modulation; PINK1 immunofluorescence, high-content cytometry, 24 h; 0.2% of 410,000 active; Potency, µM (top dose mostly 76.6 µM), hits mostly activators; active = well fitted activation curve with a large enough effect; inconclusive = small, poorly fitted or top-dose-only effect; cell line not stated here; also: nearly all actives have a fitted effect of over 65% in size
#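 Readout is PINK1 immunofluorescence, quantified alongside mitochondrial, cell and nuclear markers by laser-scanning microplate cytometry. Cells from a stable line were exposed to compound titrations (5 concentrations) for 24 hours, with CCCP controls.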
# IL-1B inflam inh = inflammasome signaling inhibition, IL-1 beta readout | THP-1 LPS/ATP IL-1B secretion, AlphaLISA, 16 h; stronger effect = lower value | activity change, % at 57.5 µM | 4.7% of 360,000 active; in the data active = activity change below about -50%; inconclusive = mostly about -30% to -49%
#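 Secreted IL-1B measured by AlphaLISA bead assay after 16 h compound exposure of THP-1 cells; compounds (final up to 57.5 uM) added 1 h before LPS (250 ng/mL) and ATP (1.25 mM) stimulation; lower signal means less secretion.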
# Hits are given with their value; i = inactive; ? = inconclusive; nt = no result shown; ! = a repeat was not active; [ ] = another dose, or the depositor's remark. Rows were chosen to be rich in hits. Some 7.1% of all compounds tested hit in one or more screens of this group. Unless noted, calls follow the shape of the dose curve; as a rule, active = well fitted curve in the direction sought with a large enough effect; inconclusive = small, poorly fitted or top-dose-only effect, or another doubt; inactive = no such curve, though single readings can be large; an effect the other way counts as inactive or inconclusive.
SMILES,SW480 rereplic,MCF10A rerep,ATXN2 expr inh,S2 tox,PINK1 modulator,IL-1B inflam inh
CCOc1cccc(C(=O)Nc2ccccc2N2CCN(C(=O)C(C)C)CC2)c1,?,i,i,i,i,-53.1
N#C/C(=C(/O)c1ccc(Cl)cc1)c1nc2ccccc2[nH]1,i,i,i,i,i,i
COc1ccc2[nH]c3c(c2c1)CCN1C(=O)C(CC(=O)NCCC2=CCCCC2)C[C@H](C(=O)N2CCCCC2)[C@@]31C (stereo partly specified),i,i,i,i,i,-52
Cc1ccc(CNC(=O)C2(NC(=O)Nc3ccc(C)cc3)CCCCC2)cc1,16µM,i,i,i,nt,i
COc1cc(-n2c(N)c(C(=O)NCc3ccco3)c3nc4ccccc4nc32)cc(OC)c1OC,12µM,9.2µM,nt,i,i,i
O=[N+]([O-])c1ccc2c(c1)C(N1CCN(CCO)CC1)Cc1ccc(F)cc1S2 (stereo unspecified),nt,nt,i,?,i,i
Cc1cc(NC2CCCCC2)nc(N2CCOCC2)n1,i,i,i,i,nt,i
CC(=O)c1sc(N/N=C/c2cccc(O)c2)nc1C,i,i,i,i,i,i
O=C(Nc1cccc(Cl)c1)Nc1ccc(Br)cc1F,?,?,i,?,i,-59
c1ccc2c(c1)CCN(c1nc(CN3CCOCC3)nc3sc4c(c13)CCCC4)C2,i,?,i,?,i,-51.3
COc1ccc(CN2CCc3c([nH]c4ccccc34)C2)cc1Br,?,?,nt,?,i,i
O=C(Nc1ccncc1)Nc1cccc(C(F)(F)F)c1,i,i,i,i,i,i
CC(=O)NC(CC(C)C)C(=O)NC(Cc1ccccc1)C(N)=O (stereo unspecified),i,i,i,i,i,i
C(=N\Nc1ncnc2nc[nH]c12)/c1cccs1,i,i,i,i,i,-73.8
Cc1ccc(NS(=O)(=O)c2cccc(C(=O)NCC(c3ccco3)N3CCCC3)c2)cc1 (stereo unspecified),?,12µM,i,i,i,i
CN(C1CCCCC1)S(=O)(=O)c1ccc(F)c(C(=O)Nc2ccc(C(F)(F)F)cc2)c1,nt,nt,i,?,i,nt
O=C(CCl)N(c1ccccc1)c1c[nH]c2ccccc12,?,14.6µM,?,25.1µM,i,-99.5
Nc1ccccc1C(=O)NNc1ncc(C(F)(F)F)cc1Cl,5.8µM,15µM,i,i,?,i
COCc1cc(=O)[nH]c(Nc2nc(C)c3ccccc3n2)n1,?,?,i,i,i,-65
CCCC1CCc2c(sc(NC(=O)OCC)c2C#N)C1 (stereo unspecified),10µM,?,i,i,i,?
NC(=O)CN1C(=O)C(O)(CC(=O)/C=C\c2ccc3c(c2)OCO3)c2ccccc21 (stereo unspecified),i,?,i,i,i,-88
COc1cc(/C=C(/C#N)c2ccc(F)cc2)ccc1Oc1ccc([N+](=O)[O-])cn1,i,?,i,i,i,-54.5
CCn1nc(C)cc1C(=O)NCC1CCC2(CCN(Cc3ccccc3F)CC2)O1 (stereo unspecified),nt,nt,nt,i,i,nt
CCn1ccc2cc(S(=O)(=O)N3CCC(C(=O)NCCOC)CC3)ccc21,nt,nt,i,i,i,nt
COc1cc(C(C)=O)ccc1OCC(O)CN1CCN(c2ccccn2)CC1 (stereo unspecified),i,i,i,i,i,-56
SMILES,SW480 rereplic,MCF10A rerep,ATXN2 expr inh,S2 tox,PINK1 modulator,IL-1B inflam inh
Cc1cc(C(=O)CSc2nc(N)cc(=O)[nH]2)ccc1F,i,13µM,i,i,i,i
COc1ccc(NC(=S)N(CCN2CCOCC2)Cc2cc3cc4c(cc3[nH]c2=O)OCCO4)cc1,?,i,i[11.3 µM],i,i,-61
COc1cccc(CNS(=O)(=O)c2ccc(N3CCCCS3(=O)=O)cc2)c1,nt,nt,i,i,i,nt
COc1ccccc1-[n+]1c(C)cc(/C=C2\Sc3ccccc3N2C)cc1C,23µM,?,nt,?,i,-63
CC(Oc1cccc(Cl)c1)C(=O)Nc1ccc(S(=O)(=O)N(C)C2CCN(C)CC2)cc1 (stereo unspecified),i,?,i,i,i,-57
CCOc1ccccc1NC1=C(Cl)C(=O)N(Cc2ccccc2)C1=O,i,?,i,i,i,i
O=C(NCc1nnc2n1CCN(C(=O)/C=C/c1ccccc1)CC2)c1cccc(F)c1,nt,nt,nt,i,i,nt
Cc1cc(C)c2c(n1)nn1c(NCCCN(C)C)cc(C)nc21,20.6µM,?,i,i,i,i
CNCc1ccccc1Sc1cccc2ccccc12,?,?,i,i,i,-55
O=[N+]([O-])c1ccc(S(=O)(=O)NCc2nc3cccnc3n2Cc2ccccc2Cl)cc1,nt,nt,nt,nt,i,nt
Cc1cccc(N(Cc2cc3cc(C)ccc3[nH]c2=O)C(=O)c2cccs2)c1,i,10.3µM,nt,i,i,i
Cc1cc(C)c(C#N)c(SCC(=O)c2cc(C)n(CCc3ccccc3)c2C)n1,?,?,i,i,i,i
CC(=O)c1sc(N/N=C\c2c(O)ccc3ccccc23)nc1C,3.26µM,?,i,i,i,i
Cc1ccccc1C(=O)Nc1cccc(-c2nc3cccnc3s2)c1,nt,nt,nt,nt,i,nt
Cc1ccc(S(=O)(=O)ON=C2CCN(S(=O)(=O)c3ccccc3)CC2)cc1,i,i,i,i,i,i
C[C@H](c1ccccc1)N1C[C@H](COCc2ccccc2)Oc2cc(N3CC[C@@H](N(C)C)C3)ccc2S1(=O)=O,nt,nt,i,i,i,i
COc1ccc(CN(C)c2ccc(-c3nc(C)no3)cc2[N+](=O)[O-])cc1,nt,nt,i,?,i,nt
Cc1cc(C(=O)CN2C(=O)C(=O)N(Cc3ccccc3)C2=O)c(C)n1Cc1ccccc1,i,i,i,i,i,i
CCn1cc(C(=O)NCc2cccc(F)c2)c(=O)c2cc(F)c(N3CCN(C(=O)c4ccco4)CC3)cc21,i,?,35µM,?,i,-54
CCN(CC)c1ccc(C=Nc2cccc(S(=O)(=O)N3CCOCC3)c2)c(O)c1,i,i,i,?,i,i

# High-throughput results: PubChem, National Center for Advancing Translational Sciences (NCATS)
